Measured values as given in the supplement of paper PMC11732987, “Enantioselective OTUD7B fragment discovery through chemoproteomics screening and high-throughput optimisation” (Communications Chemistry, 2025).

Experiments:
Assay in all cases: log2 ratio of Biotin-Ahx-Ub-VS probe labelling (fragment/DMSO); higher = less target engagement (more negative = stronger competition), active = hit call of the paper (q ≤ 0.05, log2 ratio ≤ -1)
Conditions in all cases: compound concentration: 200 uM; treatment time: 3 h
[1] = biological target: T1, USP42 (UniProt Q9H9J4)
T1 sequence (whole entry): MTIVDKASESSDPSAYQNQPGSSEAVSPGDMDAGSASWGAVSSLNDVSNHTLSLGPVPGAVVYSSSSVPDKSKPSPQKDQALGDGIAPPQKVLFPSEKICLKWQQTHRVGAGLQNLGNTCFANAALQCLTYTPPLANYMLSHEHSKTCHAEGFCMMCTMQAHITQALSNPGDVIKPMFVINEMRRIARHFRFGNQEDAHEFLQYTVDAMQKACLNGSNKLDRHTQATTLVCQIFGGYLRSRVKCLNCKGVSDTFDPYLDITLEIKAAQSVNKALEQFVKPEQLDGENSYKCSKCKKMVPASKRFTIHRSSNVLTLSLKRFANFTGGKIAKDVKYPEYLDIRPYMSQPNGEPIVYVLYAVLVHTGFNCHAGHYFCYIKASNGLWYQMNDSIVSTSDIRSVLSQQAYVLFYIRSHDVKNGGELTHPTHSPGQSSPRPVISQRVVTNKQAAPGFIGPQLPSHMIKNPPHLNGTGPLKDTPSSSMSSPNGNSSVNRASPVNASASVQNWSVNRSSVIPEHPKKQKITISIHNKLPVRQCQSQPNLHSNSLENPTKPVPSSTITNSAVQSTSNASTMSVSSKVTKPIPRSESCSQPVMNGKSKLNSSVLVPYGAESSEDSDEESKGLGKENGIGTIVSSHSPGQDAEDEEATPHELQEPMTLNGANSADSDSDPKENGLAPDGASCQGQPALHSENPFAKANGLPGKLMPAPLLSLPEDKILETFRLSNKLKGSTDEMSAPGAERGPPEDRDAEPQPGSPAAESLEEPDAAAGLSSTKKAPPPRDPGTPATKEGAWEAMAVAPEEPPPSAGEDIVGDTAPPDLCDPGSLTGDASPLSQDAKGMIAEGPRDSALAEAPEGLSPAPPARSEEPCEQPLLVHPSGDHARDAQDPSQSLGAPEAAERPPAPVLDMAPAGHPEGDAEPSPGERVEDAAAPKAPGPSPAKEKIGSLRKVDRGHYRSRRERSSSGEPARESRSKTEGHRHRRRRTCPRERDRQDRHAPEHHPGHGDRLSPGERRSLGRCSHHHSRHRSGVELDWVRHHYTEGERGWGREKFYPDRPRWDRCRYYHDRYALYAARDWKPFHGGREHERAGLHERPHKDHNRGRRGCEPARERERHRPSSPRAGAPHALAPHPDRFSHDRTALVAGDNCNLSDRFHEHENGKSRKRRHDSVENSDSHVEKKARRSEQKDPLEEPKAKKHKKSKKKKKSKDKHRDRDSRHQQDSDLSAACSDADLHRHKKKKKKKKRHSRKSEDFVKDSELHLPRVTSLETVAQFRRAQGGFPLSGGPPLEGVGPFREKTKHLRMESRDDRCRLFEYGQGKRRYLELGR
Method in brief: (§1)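 Labelled DUBs from HEK293T lysate were NeutrAvidin-enriched, digested with LysC and trypsin, and run by diaPASEF LC-MS/MS. Before that, each 495 µg sample in Tris/CHAPS/IGEPAL buffer with protease inhibitors was treated in triplicate with fragment at 200 µM or vehicle for 3 h, then with Biotin-Ahx-Ub-VS at 0.5 µM final for 1 h. Values are average log2 ratios of fragment over vehicle by unpaired t-test, based on global-median-normalised Spectronaut label-free quantities from proteins with ≥2 unique peptides.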

[2] = biological target: USP46 (UniProt P62068)
Chain of USP46 (P62068 whole entry): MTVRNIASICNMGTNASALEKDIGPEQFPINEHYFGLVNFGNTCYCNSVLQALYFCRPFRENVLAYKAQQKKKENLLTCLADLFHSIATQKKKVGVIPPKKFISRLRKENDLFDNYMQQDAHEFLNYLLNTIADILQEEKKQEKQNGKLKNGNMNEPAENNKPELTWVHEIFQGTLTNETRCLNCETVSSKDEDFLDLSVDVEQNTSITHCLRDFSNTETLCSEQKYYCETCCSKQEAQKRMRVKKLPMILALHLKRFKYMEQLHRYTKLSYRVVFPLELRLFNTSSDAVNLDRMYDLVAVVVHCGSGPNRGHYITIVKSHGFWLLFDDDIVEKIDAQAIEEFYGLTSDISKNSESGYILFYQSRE
Method in brief: as §1

[3] = biological target: T2, USP47 (UniProt Q96K76)
T2 sequence (whole entry): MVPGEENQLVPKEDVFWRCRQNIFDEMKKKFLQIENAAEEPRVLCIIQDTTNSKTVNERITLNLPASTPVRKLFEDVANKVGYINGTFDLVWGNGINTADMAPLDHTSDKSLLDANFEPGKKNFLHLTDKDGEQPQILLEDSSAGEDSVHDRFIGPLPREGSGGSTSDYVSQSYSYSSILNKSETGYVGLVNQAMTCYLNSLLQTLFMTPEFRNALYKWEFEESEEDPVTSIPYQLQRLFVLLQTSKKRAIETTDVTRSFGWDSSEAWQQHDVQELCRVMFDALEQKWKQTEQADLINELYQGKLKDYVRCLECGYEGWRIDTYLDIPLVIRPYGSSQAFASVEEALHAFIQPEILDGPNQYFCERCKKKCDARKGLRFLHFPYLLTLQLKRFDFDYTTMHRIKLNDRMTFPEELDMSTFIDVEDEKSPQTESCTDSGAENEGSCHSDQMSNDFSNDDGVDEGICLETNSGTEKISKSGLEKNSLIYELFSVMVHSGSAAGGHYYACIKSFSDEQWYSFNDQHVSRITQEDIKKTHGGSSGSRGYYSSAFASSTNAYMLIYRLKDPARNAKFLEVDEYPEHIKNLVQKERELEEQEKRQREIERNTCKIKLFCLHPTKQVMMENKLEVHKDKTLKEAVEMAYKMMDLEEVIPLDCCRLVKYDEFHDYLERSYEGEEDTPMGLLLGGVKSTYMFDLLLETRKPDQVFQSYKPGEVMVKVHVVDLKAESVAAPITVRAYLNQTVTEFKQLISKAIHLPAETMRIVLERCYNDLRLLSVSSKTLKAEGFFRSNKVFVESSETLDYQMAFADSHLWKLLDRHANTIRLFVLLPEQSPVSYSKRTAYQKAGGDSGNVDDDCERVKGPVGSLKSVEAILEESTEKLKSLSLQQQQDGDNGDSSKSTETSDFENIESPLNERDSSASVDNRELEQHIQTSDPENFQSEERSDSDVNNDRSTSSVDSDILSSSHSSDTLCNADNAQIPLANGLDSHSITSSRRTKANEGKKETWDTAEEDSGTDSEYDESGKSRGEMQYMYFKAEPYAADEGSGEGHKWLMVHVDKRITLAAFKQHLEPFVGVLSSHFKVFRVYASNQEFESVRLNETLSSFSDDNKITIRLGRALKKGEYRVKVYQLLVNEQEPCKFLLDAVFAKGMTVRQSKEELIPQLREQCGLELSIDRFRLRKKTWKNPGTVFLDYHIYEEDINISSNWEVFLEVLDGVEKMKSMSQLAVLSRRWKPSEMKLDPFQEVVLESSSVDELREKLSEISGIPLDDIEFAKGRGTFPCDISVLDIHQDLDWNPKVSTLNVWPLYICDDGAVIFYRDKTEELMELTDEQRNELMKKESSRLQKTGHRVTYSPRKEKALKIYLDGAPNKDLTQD
Method in brief: as §1

[4] = biological target: T3, USP48 (UniProt Q86UV5)
T3 sequence (whole entry): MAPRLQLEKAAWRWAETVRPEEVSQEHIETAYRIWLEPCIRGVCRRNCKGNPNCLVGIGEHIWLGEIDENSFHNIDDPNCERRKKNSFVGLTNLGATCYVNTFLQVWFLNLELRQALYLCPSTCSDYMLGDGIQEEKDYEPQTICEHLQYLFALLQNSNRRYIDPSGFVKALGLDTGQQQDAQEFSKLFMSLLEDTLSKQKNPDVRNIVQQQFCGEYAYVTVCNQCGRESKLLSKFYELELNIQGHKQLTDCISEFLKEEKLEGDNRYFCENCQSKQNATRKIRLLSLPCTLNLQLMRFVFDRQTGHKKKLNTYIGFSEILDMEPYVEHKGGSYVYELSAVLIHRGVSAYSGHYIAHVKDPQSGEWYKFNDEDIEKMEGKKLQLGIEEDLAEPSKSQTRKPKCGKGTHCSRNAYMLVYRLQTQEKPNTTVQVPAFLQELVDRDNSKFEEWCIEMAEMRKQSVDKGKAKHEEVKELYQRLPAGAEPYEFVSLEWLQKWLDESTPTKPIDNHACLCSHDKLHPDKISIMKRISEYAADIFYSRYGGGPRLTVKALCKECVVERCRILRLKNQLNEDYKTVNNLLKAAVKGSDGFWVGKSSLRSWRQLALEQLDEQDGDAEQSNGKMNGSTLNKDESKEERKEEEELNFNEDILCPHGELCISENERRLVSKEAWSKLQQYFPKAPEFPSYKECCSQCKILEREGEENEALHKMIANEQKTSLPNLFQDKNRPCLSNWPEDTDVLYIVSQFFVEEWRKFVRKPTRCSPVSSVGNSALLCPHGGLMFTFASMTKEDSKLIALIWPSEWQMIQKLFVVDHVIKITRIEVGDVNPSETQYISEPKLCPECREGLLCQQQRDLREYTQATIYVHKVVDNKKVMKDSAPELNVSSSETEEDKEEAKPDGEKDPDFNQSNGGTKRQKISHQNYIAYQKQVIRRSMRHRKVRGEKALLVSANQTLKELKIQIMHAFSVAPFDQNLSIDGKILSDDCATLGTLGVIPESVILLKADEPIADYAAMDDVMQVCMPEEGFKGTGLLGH
Method in brief: as §1

[5] = biological target: T4, USP5 (UniProt P45974)
T4 sequence (whole entry): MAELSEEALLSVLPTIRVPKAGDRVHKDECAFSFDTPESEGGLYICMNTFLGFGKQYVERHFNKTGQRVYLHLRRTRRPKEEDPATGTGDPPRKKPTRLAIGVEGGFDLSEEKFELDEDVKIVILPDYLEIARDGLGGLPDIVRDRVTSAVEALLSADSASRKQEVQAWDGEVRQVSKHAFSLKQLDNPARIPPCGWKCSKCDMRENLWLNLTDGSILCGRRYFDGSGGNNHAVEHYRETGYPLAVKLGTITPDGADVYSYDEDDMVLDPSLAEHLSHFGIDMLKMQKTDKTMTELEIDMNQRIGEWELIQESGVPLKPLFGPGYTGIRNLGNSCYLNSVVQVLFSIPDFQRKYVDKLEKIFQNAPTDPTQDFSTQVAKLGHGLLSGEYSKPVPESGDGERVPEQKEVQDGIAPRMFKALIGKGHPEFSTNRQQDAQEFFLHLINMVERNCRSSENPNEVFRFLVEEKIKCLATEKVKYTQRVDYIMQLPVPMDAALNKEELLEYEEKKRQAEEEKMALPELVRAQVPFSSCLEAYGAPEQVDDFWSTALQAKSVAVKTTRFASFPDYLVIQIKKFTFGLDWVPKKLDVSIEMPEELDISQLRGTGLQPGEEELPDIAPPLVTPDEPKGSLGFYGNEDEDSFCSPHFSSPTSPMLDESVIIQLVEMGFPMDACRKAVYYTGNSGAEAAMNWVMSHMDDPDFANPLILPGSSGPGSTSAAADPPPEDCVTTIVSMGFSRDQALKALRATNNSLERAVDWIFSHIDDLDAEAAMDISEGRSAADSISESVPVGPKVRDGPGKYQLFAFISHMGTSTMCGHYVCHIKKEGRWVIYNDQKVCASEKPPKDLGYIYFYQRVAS
Method in brief: as §1

[6] = biological target: USP54 (UniProt Q70EL1)
Chain of USP54 (Q70EL1 whole entry): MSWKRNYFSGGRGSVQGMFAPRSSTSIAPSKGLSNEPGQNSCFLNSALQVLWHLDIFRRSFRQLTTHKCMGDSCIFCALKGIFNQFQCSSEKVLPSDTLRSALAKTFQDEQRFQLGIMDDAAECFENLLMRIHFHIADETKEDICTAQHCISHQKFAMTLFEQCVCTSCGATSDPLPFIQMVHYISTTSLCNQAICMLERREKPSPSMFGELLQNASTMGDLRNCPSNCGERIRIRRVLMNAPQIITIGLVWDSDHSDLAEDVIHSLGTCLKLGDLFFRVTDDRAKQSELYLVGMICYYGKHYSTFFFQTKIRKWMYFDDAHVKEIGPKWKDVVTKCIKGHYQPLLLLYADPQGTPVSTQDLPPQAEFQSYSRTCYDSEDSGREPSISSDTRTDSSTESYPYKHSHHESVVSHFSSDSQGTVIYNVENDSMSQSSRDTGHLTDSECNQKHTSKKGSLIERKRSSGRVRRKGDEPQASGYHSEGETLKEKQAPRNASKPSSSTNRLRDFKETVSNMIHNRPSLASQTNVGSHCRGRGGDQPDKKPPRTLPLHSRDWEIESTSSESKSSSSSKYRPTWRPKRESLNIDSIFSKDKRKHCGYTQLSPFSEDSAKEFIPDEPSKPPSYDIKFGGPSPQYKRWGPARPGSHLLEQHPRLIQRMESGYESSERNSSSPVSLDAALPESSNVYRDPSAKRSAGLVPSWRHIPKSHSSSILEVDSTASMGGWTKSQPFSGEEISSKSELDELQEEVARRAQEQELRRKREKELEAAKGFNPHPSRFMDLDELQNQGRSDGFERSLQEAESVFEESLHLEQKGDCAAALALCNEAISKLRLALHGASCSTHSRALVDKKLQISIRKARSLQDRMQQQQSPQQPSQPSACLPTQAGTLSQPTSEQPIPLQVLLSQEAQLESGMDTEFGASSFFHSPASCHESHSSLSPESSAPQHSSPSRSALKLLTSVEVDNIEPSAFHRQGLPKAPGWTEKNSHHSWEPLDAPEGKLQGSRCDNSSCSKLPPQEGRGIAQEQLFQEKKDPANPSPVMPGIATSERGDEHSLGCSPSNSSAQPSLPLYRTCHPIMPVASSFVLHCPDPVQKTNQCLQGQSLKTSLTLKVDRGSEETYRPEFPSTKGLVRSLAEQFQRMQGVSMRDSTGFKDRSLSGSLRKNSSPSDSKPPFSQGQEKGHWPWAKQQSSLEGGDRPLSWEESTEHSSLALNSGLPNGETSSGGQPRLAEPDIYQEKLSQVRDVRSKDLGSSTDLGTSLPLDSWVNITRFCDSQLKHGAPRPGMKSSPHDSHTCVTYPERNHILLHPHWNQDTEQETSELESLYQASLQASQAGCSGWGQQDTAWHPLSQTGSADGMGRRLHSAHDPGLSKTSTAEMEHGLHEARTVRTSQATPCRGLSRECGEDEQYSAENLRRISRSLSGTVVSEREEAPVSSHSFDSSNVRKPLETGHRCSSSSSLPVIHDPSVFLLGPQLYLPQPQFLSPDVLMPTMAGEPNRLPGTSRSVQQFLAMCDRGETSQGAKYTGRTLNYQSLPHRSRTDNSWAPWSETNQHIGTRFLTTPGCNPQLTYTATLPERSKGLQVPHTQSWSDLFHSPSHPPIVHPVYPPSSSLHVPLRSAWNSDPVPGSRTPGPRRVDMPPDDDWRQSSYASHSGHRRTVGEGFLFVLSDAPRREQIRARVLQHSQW
Method in brief: as §1

[7] = biological target: USP7 (UniProt Q93009)
Chain of USP7 (Q93009 whole entry, looked up): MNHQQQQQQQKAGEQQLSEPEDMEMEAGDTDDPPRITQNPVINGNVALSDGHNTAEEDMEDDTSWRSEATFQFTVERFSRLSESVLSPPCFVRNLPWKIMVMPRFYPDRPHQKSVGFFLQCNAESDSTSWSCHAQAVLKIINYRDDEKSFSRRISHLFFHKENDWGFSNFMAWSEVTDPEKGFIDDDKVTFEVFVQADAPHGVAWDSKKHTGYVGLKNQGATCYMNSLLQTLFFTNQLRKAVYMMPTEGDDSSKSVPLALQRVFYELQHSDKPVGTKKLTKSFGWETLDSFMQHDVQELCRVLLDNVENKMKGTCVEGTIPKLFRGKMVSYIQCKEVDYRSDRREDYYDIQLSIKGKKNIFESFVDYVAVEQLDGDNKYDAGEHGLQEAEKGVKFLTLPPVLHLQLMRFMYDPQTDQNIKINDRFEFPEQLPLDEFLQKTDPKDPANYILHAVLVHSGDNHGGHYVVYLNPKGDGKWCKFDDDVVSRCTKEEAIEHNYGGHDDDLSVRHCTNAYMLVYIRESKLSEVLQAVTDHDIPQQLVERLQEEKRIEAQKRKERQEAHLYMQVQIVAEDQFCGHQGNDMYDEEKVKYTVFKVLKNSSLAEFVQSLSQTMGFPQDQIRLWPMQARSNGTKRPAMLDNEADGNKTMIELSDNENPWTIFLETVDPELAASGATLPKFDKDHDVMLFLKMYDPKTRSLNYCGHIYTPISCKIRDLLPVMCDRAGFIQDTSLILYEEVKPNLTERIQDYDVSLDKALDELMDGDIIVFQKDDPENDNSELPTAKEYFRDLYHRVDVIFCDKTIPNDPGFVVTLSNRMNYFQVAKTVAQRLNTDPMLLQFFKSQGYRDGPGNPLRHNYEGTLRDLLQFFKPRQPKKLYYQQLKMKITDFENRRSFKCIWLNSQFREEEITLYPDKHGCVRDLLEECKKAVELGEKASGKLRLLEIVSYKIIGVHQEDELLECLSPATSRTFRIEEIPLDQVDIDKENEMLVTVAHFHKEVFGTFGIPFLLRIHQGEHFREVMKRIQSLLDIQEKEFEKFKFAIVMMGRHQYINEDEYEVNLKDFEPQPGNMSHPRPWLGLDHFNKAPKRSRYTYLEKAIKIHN
Method in brief: as §1

[8] = biological target: T5, USP8 (UniProt P40818)
T5 sequence (whole entry): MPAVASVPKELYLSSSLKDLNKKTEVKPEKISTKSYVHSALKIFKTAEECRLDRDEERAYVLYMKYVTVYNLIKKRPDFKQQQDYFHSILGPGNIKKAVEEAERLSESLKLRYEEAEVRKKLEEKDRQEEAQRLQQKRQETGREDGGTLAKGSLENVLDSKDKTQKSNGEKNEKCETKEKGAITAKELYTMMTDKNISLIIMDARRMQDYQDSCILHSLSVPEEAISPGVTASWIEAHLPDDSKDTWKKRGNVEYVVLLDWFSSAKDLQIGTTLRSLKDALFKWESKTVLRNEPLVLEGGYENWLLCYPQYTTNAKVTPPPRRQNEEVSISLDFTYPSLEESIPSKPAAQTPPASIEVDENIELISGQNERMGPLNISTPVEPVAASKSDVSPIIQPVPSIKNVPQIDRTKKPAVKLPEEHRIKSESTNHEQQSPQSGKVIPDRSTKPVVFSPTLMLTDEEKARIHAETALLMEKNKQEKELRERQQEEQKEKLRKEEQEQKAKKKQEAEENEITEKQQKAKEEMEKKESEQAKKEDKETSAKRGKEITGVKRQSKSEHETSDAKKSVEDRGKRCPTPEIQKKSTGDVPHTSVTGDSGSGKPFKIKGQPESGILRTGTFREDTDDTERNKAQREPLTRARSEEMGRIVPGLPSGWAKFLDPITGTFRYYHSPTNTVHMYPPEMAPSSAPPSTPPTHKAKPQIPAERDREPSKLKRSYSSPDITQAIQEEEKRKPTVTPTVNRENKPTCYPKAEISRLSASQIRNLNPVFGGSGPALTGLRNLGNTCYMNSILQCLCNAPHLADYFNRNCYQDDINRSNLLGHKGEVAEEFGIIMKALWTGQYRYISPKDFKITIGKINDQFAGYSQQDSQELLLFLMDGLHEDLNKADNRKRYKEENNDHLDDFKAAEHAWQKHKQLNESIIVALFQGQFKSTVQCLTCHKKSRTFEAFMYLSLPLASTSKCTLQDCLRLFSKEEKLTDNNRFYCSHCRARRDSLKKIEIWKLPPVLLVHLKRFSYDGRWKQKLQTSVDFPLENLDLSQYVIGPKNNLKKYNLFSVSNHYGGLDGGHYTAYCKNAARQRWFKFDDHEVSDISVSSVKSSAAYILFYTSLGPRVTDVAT
Method in brief: as §1

Measured: log2 ratio of Biotin-Ahx-Ub-VS probe labelling

Cc1cnc2[nH]cc(CCNC(=O)CCl)c2c1
inactive: [1] 0.34 | [2] -0.0833 | [3] -0.00951 | [4] 0.00232 | [5] -0.115 | [6] 0.181 | [7] -0.0122 | [8] -0.428
